Compounds with a hit are over-represented: about 19% of the library has one in this group of screens.
Gal4-VP16 FLuc – counter-screen for ROR gamma inhibitors: Gal4-VP16 reporter; AID 2546; actives 3.5% (n = 310,000); Drosophila S2 Gal4-VP16 UAS-luciferase, luminescence, 20 h; Potency, µM (top dose mostly 53.6 µM), for inactives: at the top dose activity, negative = inhibition, hits mostly inhibitors;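 note: Gal4-VP16 expression switched on by copper sulfate through the metallothionein promoter; nearly all actives have a fitted effect of over 50% in size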
RORg inh – blocks mouse ROR gamma transcriptional activity. Potency, µM (highest dose often 53.6 µM), inactives show at the highest dose activity change, negative = inhibition, actives largely listed as inhibitors. actives 5.4% (n = 310,000). P51450. AID 2551. Drosophila S2 Gal4-RORgamma UAS-luciferase reporter, 20 h; note: nearly all actives have a fitted effect of over 60% in size
Target sequence (P51450 whole entry, looked up, the tested form may be a part): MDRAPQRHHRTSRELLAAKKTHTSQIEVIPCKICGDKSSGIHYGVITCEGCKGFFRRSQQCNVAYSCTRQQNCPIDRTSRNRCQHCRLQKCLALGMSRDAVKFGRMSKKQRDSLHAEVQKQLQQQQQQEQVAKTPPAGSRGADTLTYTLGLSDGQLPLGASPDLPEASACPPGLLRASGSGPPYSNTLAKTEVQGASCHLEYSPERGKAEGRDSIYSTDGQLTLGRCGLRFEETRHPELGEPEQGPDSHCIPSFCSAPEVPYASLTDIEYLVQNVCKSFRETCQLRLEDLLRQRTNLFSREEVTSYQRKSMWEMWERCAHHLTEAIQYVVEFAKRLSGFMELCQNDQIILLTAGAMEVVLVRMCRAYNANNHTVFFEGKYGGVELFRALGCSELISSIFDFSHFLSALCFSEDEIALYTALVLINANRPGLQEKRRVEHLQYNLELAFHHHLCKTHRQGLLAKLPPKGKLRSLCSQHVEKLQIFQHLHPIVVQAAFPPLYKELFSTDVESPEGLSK
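Stably transfected Drosophila Schneider cells are the test system, with ROR gamma fused to Gal4 and luciferase under UAS control; luminescence is read after 20 hr of 700 uM copper sulfate induction at ambient temperature.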
TDP1 cell CPT – growth inhibition of DT40 Tdp1-/-;hTDP1 cells with camptothecin (screen for TDP1 inhibitors); chicken DT40 Tdp1-/-;hTDP1 cells + 20 nM CPT, ATP luminescence, 48 h; Potency, µM (doses to about 46.2 µM), for inactives: at the highest dose activity change, negative = growth inhibition, actives largely listed as inhibitors; actives 12% (n = 420,000); note: nearly all actives have a fitted effect of over 55% in size
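Cell growth measured by CellTiter-Glo luminescence after a minimum 48 h, 37 C compound exposure with 20 nM CPT in Tdp1-knockout DT40 cells stably expressing hTDP1, seeded 400/well; qHTS titration format.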
TDP1 cell noCPT – qHTS for Inhibitors of human tyrosyl-DNA phosphodiesterase 1 (TDP1): qHTS in cells in absence of CPT; DT40 Tdp1-/- hTDP1 cells, no CPT, ATP luminescence, 48 h; Potency, µM (series often up to 46.2 µM), inactives show top-dose activity change, negative = growth inhibition, most hits filed as inhibitors; actives 15% (n = 420,000); AID 686978, 2013; note: nearly all actives have a fitted effect of over 55% in size
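Growth kinetics read by CellTiter-Glo luminescence after ≥48 hr at 37 °C. Cells: DT40 Tdp1-/- stably carrying human TDP1, 400 per well, compound exposure in the absence of CPT (DMSO vehicle).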
TDP1 block – blocks human tyrosyl-DNA phosphodiesterase 1; Q9NUW8; recombinant TDP1, AlphaScreen DNA substrate cleavage; Potency, µM (highest dose often 130 µM), without a hit: at the top dose activity change, negative = inhibition, actives largely listed as inhibitors; actives 0.28% (n = 350,000); note: nearly all actives have a fitted effect of over 40% in size
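Recombinant E. coli-expressed Tdp1 (1 nM) preincubated with compound 15 min at RT, then 5'-biotin/3'-phosphotyrosine-FITC DNA substrate (15 nM) added for 5 min. AlphaScreen beads (10 ug/ml) added, 10 min RT; tyrosine-FITC cleavage read as signal loss.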
An asterisk follows results filed as active; ? = inconclusive; . = no result shown; [ ] = another dose, or the depositor's remark. Calls come from the whole dose curve; as a rule, active = well fitted curve in the direction sought with a large enough effect; inconclusive = small, poorly fitted or top-dose-only effect, or another doubt; inactive = no such curve, though single readings can be large; an effect the other way counts as inactive or inconclusive. % is set by controls: 0 for no effect and ±100 for the full control effect; potency is the fitted concentration of half-maximal effect.

SMILES	Gal4-VP16 FLuc	RORg inh	TDP1 cell CPT	TDP1 cell noCPT	TDP1 block
COc1ccc(S(=O)(=O)NC2CC(C)(C)NC(C)(C)C2)c2ccccc12	-1.0%	-1.5%	?	?	0.9%
Cc1ccc(-n2c(-c3cnccn3)n[nH]c2=S)cc1	-7.5%	?	1.9%	5.7%	.
C/C(CC(=O)Nc1ccc(N(C)C)cc1)=N\NC(=O)c1ccc(F)cc1	?	1.78µM*	-21.6%	16.2%	.
COc1ccc2c(-c3ccc(SC)cc3)c(-c3ccc(S(C)(=O)=O)cc3)sc2c1	.	.	?	?	-1.5%
CCOC(=O)N1CCC(N(CCN(C)C)C(=S)Nc2cc(Cl)cc(Cl)c2)CC1	?	10µM*	-2.1%	-1.8%	6.2%
CCN(CC)S(=O)(=O)c1ccc(N2CCOCC2)c(NC(=O)CCOc2ccccc2)c1	7.4%	7.4%	?	14.6µM*	-5.6%
S=C1NCCc2ccc(Cl)cc2C1c1ccccc1 (centres undefined)	2.51µM*	1.26µM*	?	23.1µM*	5.0%
COc1ccc2ccc(O)c(CN(C)CC(=O)Nc3ccccc3C(F)(F)F)c2c1	-13.3%	?	20.6µM*	?	8.1%[0.0935 µM]
CC(=O)N1c2ccc(S(=O)(=O)NCCC(=O)NCCc3cccc(C)c3)cc2CC1C (centres undefined)	-0.3%	8.7%	?	-22.0%	1.2%
COc1cc(OC)cc(-c2c(-c3cccs3)c3cc(-c4cnc(N)nc4)ccc3n2C)c1	.	.	23.1µM*	?	2.5%
COC(=O)CC1C(C)(C)C(OC(C)=O)C2[C@H](OC(C)=O)[C@]34O[C@]2(O)[C@]1(C)C3CC[C@]1(C)C4=CC(=O)OC1c1ccoc1 (some centres undefined)	-8.2%	3.7%	?	16.4µM*	10.1%
COc1cc(-c2cnc3ccccc3c2)cc2c1OCCN(C(=O)Cn1nccc1C)C2	.	.	-10.6%[9.04 µM]	-2.0%	.
O=C(COC(=O)c1ccccc1Br)NCCN1C(=O)CSC1=O	-3.8%	?	15.5%	-1.2%	7.7%
COc1ccc(-c2nc3ccc(C)cn3c2Cc2ccc(C)cc2)cc1OC	.	.	23.1µM*	14.6µM*	.
N#CCCn1cc(/C=N/NC(N)=S)c(-c2ccc(Br)cc2)n1	0.501µM*	0.224µM*	?	?	2.5%
Cc1ccc(CN(C(=O)Nc2cccc(Cl)c2)c2ccccn2)cc1	.	.	?	16.4µM*	.
CCc1ccc(NC(=O)CCCc2nnc3n(CC(C)C)c(=O)c4sccc4n23)cc1	.	.	20.6µM*	23.1µM*	5.1%
O=C(CCS(=O)(=O)c1ccccc1)N1CCOCC1	2.2%	9.7%	-2.4%	-14.6%	0.0%
C/C(CC(=O)Nc1ccc([N+](=O)[O-])cc1)=N\NC(=O)c1ccccc1O	15.8µM*	11.2µM*	2.7%	-10.9%	.
COc1cc(OC)cc(-c2c(-c3cccs3)c3cc(-c4ccc(OC)c(F)c4)ccc3n2C)c1	.	.	?	18.4µM*	1.2%
O=C(Nc1cc(-c2cccc(Cl)c2)nn1-c1ccccc1)c1ccccc1F	.	.	16.4µM*	?	0.0%
CN1CCN(C(=O)/C(=C\c2cccs2)NC(=O)c2ccco2)CC1	-2.2%	1.5%	-0.2%	-19.9%	4.7%
CN(C)c1ccc(/C=C2/C(=O)Nc3ccccc32)cc1	1.6%	-24.7%	?	?	27.5%[56.1 µM]
O=C(COc1coc(CN2CCN(c3ccccc3F)CC2)cc1=O)NC1CCCCC1	.	.	?	?	0.9%
O=C(c1nc2ccc(Cl)cn2c1CN1CCC[C@H]1CO)N1CCCCCCC1	-6.5%	6.9%	5.8%	15.0%	1.3%
COc1ccc(S(=O)(=O)N2CCCC2)c2ccccc12	0.8%	-1.4%	-29.5%	-20.3%	.
Cc1cc(=O)oc2c(C)c(OCC(=O)N3CCN(c4cccc(Cl)c4)CC3)ccc12	4.0%	-36.4%	20.6µM*	23.1µM*	0.7%
